For 40 molecules, growth results are on record in PubChem BioAssay (NCI).

The panel holds about 83,000 compounds, 20% with a hit somewhere; the sample as a whole holds those more often.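 Interpretation: 100, growth as untreated; towards 0, rising growth inhibition; 0, no net growth; 0 to -100, cell death. Compounds scoring below 10 were considered active.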 Active and inactive are the calls of the source.

For the assay, the system named is SNB-75 CNS. Briefly: NCI-60 one-dose screen, 48 h (100 = growth as untreated, 0 = no growth, -100 = all killed). As to conditions: 10 µM unless noted. How it is done:
Growth inhibition of the SNB-75 human tumor cell line is measured as a screen for anti-cancer activity. Cells are grown in 96 well plates and exposed to the test compound for 48 hours. Compounds are tested at a single concentration, which is 10^-5 M for most compounds. The reported endpoint is percent growth (GI% or GIPRCNT), where numbers from 0 - 100% represent growth inhibition, and numbers from -100% - 0 represent cell death. For example, a value of 40 represents 60% growth inhibition. A value of 0 means no net growth occurred over the course of the experiment. A value of -40 indicates 40% of cells at the beginning of the experiment died by the end of the experiment. A value of -100 means all cells are dead at the end of the experiment.
NCI-60 Human Tumor Cell Lines Screen was performed using the standard one-dose NCI protocol, which is described in more detail at https://dtp.cancer.gov/discovery_development/nci-60/default.htm.
Compounds with GIPRCNT values below 10 were considered active. Activity score was based on GIPRCNT using the following formula: […]
Score is 0 for GIPRCNT values of 100 or above, 50 for GIPRCNT values of 0, and 100 for GIPRCNT values of -100.
In the case of `NS(=O)(=O)c1ccc(CCN2C(=O)C=CC2=O)cc1`, the growth is 99.3% (inactive).
On to `O=C(Cc1ccc(/C=C/C(=O)c2ncc[nH]2)cc1)Nc1ccc(Cl)cc1`, for which the growth is 25.3% (inactive).
The figure for `O=C1C=CC(=O)N1c1cccc(Cl)c1` is 115% (inactive); for `CC1=C(C(=O)/C=C/c2ccc(N(C)C)cc2)C(c2ccccc2)NC(=S)N1` (stereo not given) it is 86.9% (inactive).
With `COc1c(Cl)c2c(c(OC)c1OC)-c1ccc(SC)c(=O)cc1[C@@H](NC(=O)OCC(F)(F)F)CC2`, the growth is 37.4% (inactive).
The figure for `CC(C)(C)c1cc(/C=N/NC(=O)c2ccccc2NC(=O)c2cccs2)c(O)c(C(C)(C)C)c1` is 34.9% (inactive).
Under `O=C(Nc1cccc(C2=NCCN2)c1)c1ccc(-c2ccc(C(=O)Nc3cccc(C4=NCCN4)c3)cc2)cc1` stands 82% (inactive); under `c1ccc2c(-c3c[nH]c4ccccc34)c3c(cc2c1)[nH]c1ccccc13`, 38.4% (inactive); under `O=C(Nc1cccc(C(=O)N2CCc3ccc(Cl)cc32)c1)c1ccco1`, 0.916% (active).
The figure for `Brc1ccc(Nc2csc(-c3ccccn3)n2)cc1` is 72.3% (inactive).
For `O=C1Nc2ccccc2/C1=C\c1c(-c2ccc(F)cc2)nc2ccccn12`, the growth is 71.3% (inactive).
As to `O=C(/C=C/c1ccc(F)cc1)c1ccc(NC(=O)N2CCN(c3cc4c(cc3F)c(=O)c(C(=O)O)cn4C3CC3)CC2)cc1`, the growth was 90.7% (inactive).
Take `CCSCC1CC(O)(c2ccccc2)CC(c2ccc(F)cc2)O1` (stereo not given): the growth is 33.1% (inactive).
The figure for `Cc1ccc(S(=O)(=O)Nn2c3c(cc(-c4nc5ccccc5s4)c2=O)CCCCCC3)cc1` is 91.9% (inactive); for `COc1cc(/C=N/NC(=O)c2cnn3c2NC(c2ccccc2)C3)ccc1OCc1ccccc1` (stereo not given) it is 26.1% (inactive).
The figure for `CCCC/C=N/NC(=S)NCc1ccccc1` is 86% (inactive); for `O=C(/C(=C/c1ccc([N+](=O)[O-])cc1)SCc1ccc(F)cc1)c1ccc(F)cc1` it is 96.8% (inactive); for `CCCCCN1C=C/C(=C\C(=O)N(C)c2ccc(OC(F)(F)F)cc2)c2ccccc21` it is 104% (inactive).
With `COc1ccc(-c2nc3sccn3c2/C=C/C(=O)c2ccc3c(c2)OCO3)cc1`, the growth was 72.3% (inactive).
The figure for `Cc1ccc(-c2nc3ccccn3c2/C=C2/C(=O)Nc3cc(Cl)ccc32)cc1` is 61.8% (inactive).
In the case of `CCCCCCCCOc1ccc(/C=N/Nc2cc(C)nc3ccc(Br)cc23)cc1`, the growth is 20% (inactive).
Turning to `COc1cc(CC(=O)c2ccc(O)c(OC)c2)ccc1O`, the growth was 96.8% (inactive).
Under `Nc1nc(Nc2ccccc2SSc2ccccc2Nc2nc(N)nc(-c3ccc(C(F)(F)F)cc3)n2)nc(-c2ccc(C(F)(F)F)cc2)n1` stands 86.2% (inactive); under `CCOC(=O)c1cc(C(=O)c2cc(OC)cc(OC)c2)n2ccc3ccccc3c12`, -7.31% (active).
Under `O=C(c1nc2ccccc2[nH]1)C1C(c2ccc(Br)cc2)C2CC3CCCC[C@H]3N2[C@@]12C(=O)Nc1cc(Cl)ccc12` (stereo not given in full) stands 49.1% (inactive); under `COc1cc2nc(-c3ccc(C(F)(F)F)cc3)cc(OCCCN3CCCC3)c2cc1OC`, -19% (active).
`COC(=O)C1=C(C(=O)ON)C2C=CC1(C(Cc1ccccc1)Nc1ccccc1)O2` (stereo not given): the growth was 106% (inactive).
Take `N/C(=N\C(N)=N\c1nc2ccccc2s1)c1cnccn1`: the growth is 35.8% (inactive).
Regarding `Nc1c(C(=O)Nc2cccc3cnccc23)sc2nc3c(cc12)CN(Cc1ccccc1)CC3`, the growth was 96.5% (inactive).
As for `C=C1C(=O)O[C@H]2[C@H]1CC/C(CNC(=O)/C=C/c1ccccc1)=C\CC[C@@]1(C)O[C@@H]21`, the growth was 86.8% (inactive).
With `O=C1c2c(c3c4cccc(F)c4[nH]c3c3ccc4ccccc4c23)C(=O)N1O`, the growth is 68.7% (inactive).
On to `O=C1NN(C(=O)c2ccccc2)C(c2ccc(Cl)c(Cl)c2)=C/C1=C\c1ccc([N+](=O)[O-])cc1`, for which the growth is 65.3% (inactive).
The figure for `COc1cc(C(=O)Nc2cc3c(cc2Oc2cc(C)cc(C)c2)C(=O)N(C)[C@@H](CC(=O)N(C)O)C(=O)N3)c(Br)c(OC)c1OC` is -48.1% (active).
In the case of `CCOC(=O)c1nc2c3ccccc3ccn2c1C(=O)OCC`, the growth was 36.8% (inactive).
In the case of `Cn1c(-c2c(N)n(CCCN3CCOCC3)c3nc(C#N)c(C#N)nc23)nc2ccccc21`, the growth was 38.4% (inactive).
As to `COc1ccc(C(=O)c2nc3ccccc3n2CC(=O)c2ccc(F)cc2)cc1`, the growth was 59.6% (inactive).
As for `COc1cc(/C=N/NC(=O)c2cnn3c2NC(c2ccccc2)C3)ccc1Oc1ccccc1` (stereo not given), the growth is 27.6% (inactive).
Under `Cn1c(N2NC(=O)C(N=Nc3ccc(S(N)(=O)=O)cc3)C2=O)nc(-c2ccco2)c(C#N)c1=O` (stereo not given) stands 64.5% (inactive); under `O=S(=O)(NCCNc1nccc(-c2c(-c3cccc(O)c3)nc3occn23)n1)c1ccc(Cl)cc1`, 109% (inactive).
Under `Cc1c(C(=O)NCCC(=O)NO)sc2ncnc(Nc3ccc(NC(=O)Nc4cccc(C(F)(F)F)c4)cc3)c12` stands 78.8% (inactive).
